Assay results reported in PubChem BioAssay AID1053173 (Broad Institute, 2014).
The whole screen tested about 1,500 compounds, of which about 390 (26%) were called active. No rule for the calls is given here. Only a sample is shown. Entries with a potency or affinity are not part of this list.

target: Histone-lysine N-methyltransferase NSD2 (Homo sapiens) (UniProt O96028); experiment: NSD2 methyltransferase inhibitors, dose response, biochemical, AlphaScreen, cherry-picked samples (AID 1053173); conditions: NSD2 H4 peptide methylation, 120 min; series mostly up to 10 µM
Sequence (O96028 whole entry, looked up): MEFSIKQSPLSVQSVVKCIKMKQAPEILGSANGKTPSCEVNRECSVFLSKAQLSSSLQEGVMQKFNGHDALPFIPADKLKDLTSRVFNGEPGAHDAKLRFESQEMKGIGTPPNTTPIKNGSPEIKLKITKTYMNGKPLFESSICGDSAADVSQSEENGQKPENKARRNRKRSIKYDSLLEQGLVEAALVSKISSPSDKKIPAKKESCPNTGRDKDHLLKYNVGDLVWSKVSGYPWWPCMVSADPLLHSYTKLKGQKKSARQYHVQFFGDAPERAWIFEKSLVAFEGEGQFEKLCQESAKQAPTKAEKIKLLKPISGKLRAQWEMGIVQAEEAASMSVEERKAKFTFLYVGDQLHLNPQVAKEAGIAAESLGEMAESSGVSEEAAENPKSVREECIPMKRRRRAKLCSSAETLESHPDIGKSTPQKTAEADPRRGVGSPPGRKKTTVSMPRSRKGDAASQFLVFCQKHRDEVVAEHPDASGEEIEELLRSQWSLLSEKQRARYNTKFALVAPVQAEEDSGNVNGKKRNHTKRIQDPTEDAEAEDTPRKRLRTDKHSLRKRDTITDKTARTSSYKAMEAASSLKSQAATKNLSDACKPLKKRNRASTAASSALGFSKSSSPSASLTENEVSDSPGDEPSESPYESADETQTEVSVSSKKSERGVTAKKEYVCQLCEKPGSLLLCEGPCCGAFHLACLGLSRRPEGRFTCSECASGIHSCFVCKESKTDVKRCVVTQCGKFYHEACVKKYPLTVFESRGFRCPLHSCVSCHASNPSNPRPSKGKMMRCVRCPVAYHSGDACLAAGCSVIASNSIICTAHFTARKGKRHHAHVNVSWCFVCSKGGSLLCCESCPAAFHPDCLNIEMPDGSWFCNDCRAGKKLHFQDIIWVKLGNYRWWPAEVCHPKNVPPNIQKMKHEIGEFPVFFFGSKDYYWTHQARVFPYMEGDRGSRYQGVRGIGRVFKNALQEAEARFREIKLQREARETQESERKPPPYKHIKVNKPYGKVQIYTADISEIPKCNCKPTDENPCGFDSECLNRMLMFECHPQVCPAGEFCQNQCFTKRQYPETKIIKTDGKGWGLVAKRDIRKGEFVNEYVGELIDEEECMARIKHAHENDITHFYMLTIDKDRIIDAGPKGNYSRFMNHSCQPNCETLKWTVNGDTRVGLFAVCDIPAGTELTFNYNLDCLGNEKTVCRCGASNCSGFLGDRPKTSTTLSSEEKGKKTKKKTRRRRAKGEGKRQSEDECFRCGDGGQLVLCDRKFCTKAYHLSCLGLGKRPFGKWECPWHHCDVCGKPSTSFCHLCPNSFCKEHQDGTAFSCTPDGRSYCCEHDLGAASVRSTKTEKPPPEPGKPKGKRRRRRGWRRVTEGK

outcome, inactive:
COc1ccc(-c2nn(-c3ccccc3)cc2C(=O)Nc2ccc(C(=O)O)cc2)cc1, CC(=NO)c1cc(Br)c2cccc3c2c1CC3, Cc1ccc(/C=C2/SC(=O)NC2=S)o1, CC1(C)C2CCC1(C)C(OC(=O)CSc1nc(N)cc(=O)[nH]1)C2 (stereo unspecified), Cc1c(C(=O)c2no[n+]([O-])c2C(=O)c2cnn(C)c2C)cnn1C, COc1ccc(NC2=CC(c3cccc(OC)c3)N(c3ccc(OC)cc3)C2=O)cc1 (stereo unspecified), CCOc1ccc(NC(=O)CN(c2cccc(C(F)(F)F)c2)S(C)(=O)=O)cc1, COc1ccc(N/C=C2\CCc3ccccc3C2=O)cc1, COc1ccc(Nc2oc(COc3ccccc3OC)nc2C#N)cc1, c1coc(CNCCCN2CCOCC2)c1, O=C(CN1CCC(C(=O)c2ccc3c(c2)OCCO3)CC1)NCc1ccccc1, COc1cccc(CN(C)C(=O)c2cc(COc3c(F)cccc3F)on2)c1, Cc1ccccc1Nc1nc(N)nc(CSc2nnc3sc4ccccc4n23)n1, COc1cc2sc(C)nc2c2ccccc12, Cc1ccc(Cn2c(SCC(=O)N3CC(=O)Nc4ccccc43)nc3ccccc3c2=O)cc1, CCN1CCN(c2ncnc3scc(-c4ccc(OC)cc4)c23)CC1, O=C(O)C1CC(c2ccccc2F)=NO1 (stereo unspecified), Cc1cc(C)cc(-n2c(C)nc3cc(C(=O)O)ccc32)c1, O=C(CSc1ccc(Cl)cc1)Nc1cc(-c2nc3ncccc3o2)ccc1Cl, COCCCNC1=C(Cl)C(=O)c2ccccc2C1=O, CC(C)(C)CN1CCNC(=O)C1CC(=O)N1CCC(C(=O)N2CCOCC2)CC1 (stereo unspecified), CCOc1ccccc1/C=N/NC(=O)c1nnn(-c2nonc2N)c1CN1CCC(C)CC1, CNc1ccc(Br)cc(C(=O)/C=C/c2cccc(OC)c2OC)c1=O, COc1cc(/C=C/c2cccc[n+]2C)ccc1OCC(=O)Nc1ccccc1C, CC(C)(C)c1cc(C(=O)N/N=C/c2ccncc2)n[nH]1, CC(=O)c1ccc(NC(=S)Nc2cccc3cnccc23)cc1, COC(=O)c1c(NC(=O)C(C)C)sc(C(=O)N2CCOCC2)c1C, COc1ccc(NC(=S)Nc2cccc3cnccc23)cc1, Cc1ccccc1NC(=S)Nc1cccc2cnccc12, CN(C)CCC(=O)N1C/C(=C/c2ccccc2)C(=O)/C(=C\c2ccccc2)C1, Cn1ncc(Cl)c1C(=O)Nc1cc(C(F)(F)F)ccc1F
